SMILES strings stand for the structures. Inconclusive results are not listed. Values without a mark were called inactive. Calls of active or inactive are those of the source. Calls follow the shape of the dose curve; as a rule, active = well fitted cell-killing curve with a large enough effect; inconclusive = small, poorly fitted or top-dose-only effect, or effect the other way; inactive = no such curve, though single readings can be large or run the other way.
Also: nearly all actives have a fitted effect of over 30% in size.
Potency is read from the fitted curve at half-maximal effect.

One test can be described thus: Quantitative High-Throughput drug screen in 47 multiple myeloma cell lines against the NCATS MIPE library collection: RPMI8226_ATCC cell viability assay (AID 1919871). The following applies: RPMI8226 myeloma viability, CellTiter-Glo ATP luminescence, 48 h; series mostly up to 45.8 µM; viability (% of control): at the top concentration. In outline:
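Cells were exposed to library compounds for 48 hours, after which ATP was measured by CellTiter-Glo. Signal was taken as median relative luminescence units.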
Take `CN(C)CCCN1c2ccccc2CCc2ccc(Cl)cc21`: the Potency is 16.6 µM (active).

Turning to `CC(C)(Oc1ccc(C2CC2(Cl)Cl)cc1)C(=O)O` (stereo unspecified), the “viability (% of control)” value was 124% [at 92.2 µM].

As to `CN(C)C(=O)C(CCN1CCC(O)(c2ccc(Cl)cc2)CC1)(c1ccccc1)c1ccccc1`, the Potency was 20.9 µM (active).

On to `Cn1c(=O)c2c(ncn2C)n(C)c1=O`, for which the “viability (% of control)” value is 105%.

For the compound `CN(C)C(=N)N=C(N)N`, the “viability (% of control)” value is 111%.

Consider `CC(C)(C)C(=O)Oc1ccc(S(=O)(=O)Nc2ccccc2C(=O)NCC(=O)O)cc1`, for which the “viability (% of control)” value was 116%.

For the compound `CC(C(=O)O)c1cccc(C(=O)c2ccccc2)c1` (stereo unspecified), the “viability (% of control)” value is 91.2%.

In the case of `CC[N+](CC)(CC)CCOc1cccc(OCC[N+](CC)(CC)CC)c1OCC[N+](CC)(CC)CC`, the “viability (% of control)” value was 83.6%.

As to `CCN1CCCC1CNC(=O)c1cc(S(=O)(=O)CC)c(N)cc1OC` (stereo unspecified), the “viability (% of control)” value was 106%.

A short description of another test: Quantitative High-Throughput drug screen in 47 multiple myeloma cell lines against the NCATS MIPE library collection: OPM2_DSMZ cell viability assay (AID 1919872). The note with it: OPM2 myeloma viability, CellTiter-Glo ATP luminescence, 48 h; series mostly up to 45.8 µM; viability (% of DMSO): at the top concentration. The method in brief:
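Primary qHTS used for cherry-picking: cells at 500/well, library compounds for 48 h (37C, 5% CO2), luminescent ATP assay.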
A general note: Cellular ATP, detected with luciferase, serves as a proxy for viable cell number.
For `CN1CCC(=C2c3ccccc3C=Cc3ccccc32)CC1`, the “viability (% of DMSO)” value is 88%.

Consider `COc1cc2nc(N3CCN(C(=O)C4COc5ccccc5O4)CC3)nc(N)c2cc1OC` (stereo unspecified), for which the “viability (% of DMSO)” value was 89.6%.

In the case of `Cc1cc(C(C)(C)C)c(O)c(C)c1CC1=NCCN1`, the “viability (% of DMSO)” value is 110%.

Take `CC(C)(Oc1ccc(C2CC2(Cl)Cl)cc1)C(=O)O` (stereo unspecified): the “viability (% of DMSO)” value is 119% [at 92.2 µM].

With `CN(C)C(=O)C(CCN1CCC(O)(c2ccc(Cl)cc2)CC1)(c1ccccc1)c1ccccc1`, the Potency was 18.7 µM (active).

In the case of `CC#C[C@]1(O)CC[C@H]2[C@@H]3CCC4=CC(=O)CCC4=C3[C@@H](c3ccc(N(C)C)cc3)C[C@@]21C`, the Potency is 1.18 µM (active).

For `NC(=O)NO`, the Potency is 6.62 µM (active).

With `Cn1c(=O)c2c(ncn2C)n(C)c1=O`, the “viability (% of DMSO)” value is 96.4%.

Regarding `CC[C@@]1(O)C(=O)OCc2c1cc1n(c2=O)Cc2cc3c(CN(C)C)c(O)ccc3nc2-1`, the Potency is 16.6 µM (active).

`CN(C)C(=N)N=C(N)N`: the “viability (% of DMSO)” value was 107%.

As for `CC(C)(C)C(=O)Oc1ccc(S(=O)(=O)Nc2ccccc2C(=O)NCC(=O)O)cc1`, the “viability (% of DMSO)” value was 99.1%.

Take `Cn1c(=O)c2[nH]cnc2n(C)c1=O`: the “viability (% of DMSO)” value was 107%.

Take `CC(C(=O)O)c1cccc(C(=O)c2ccccc2)c1` (stereo unspecified): the “viability (% of DMSO)” value was 87.5%.

On to `O=C(Nc1ccc([N+](=O)[O-])cc1Cl)c1cc(Cl)ccc1O`, for which the Potency is 1.32 µM (active).

Take `Cc1cc(C(C)(C)C)cc(C)c1CC1=NCCN1`: the “viability (% of DMSO)” value was 102%.

Consider `O=c1[nH]cc(F)c(=O)[nH]1`, for which the “viability (% of DMSO)” value was 110%.

On to `O=C1c2c(O)ccc(O)c2C(=O)c2c(NCCNCCO)ccc(NCCNCCO)c21`, for which the Potency was 3.32 µM (active).

As for `COc1ccccc1OCC(O)CN1CCN(CC(=O)Nc2c(C)cccc2C)CC1` (stereo unspecified), the “viability (% of DMSO)” value is 111%.

In the case of `Nc1nc2c(ncn2COC(CO)CO)c(=O)[nH]1`, the Potency was 23.5 µM (active).

Turning to `CC(C)NCC(O)c1ccc(O)c(O)c1` (stereo unspecified), the “viability (% of DMSO)” value is 79.6%.

Consider `NC12CC3CC(CC(C3)C1)C2`, for which the “viability (% of DMSO)” value was 96.9%.

On to `CCC1(c2ccccc2)C(=O)NCNC1=O`, for which the “viability (% of DMSO)” value was 93.2%.

As for `CC[N+](CC)(CC)CCOc1cccc(OCC[N+](CC)(CC)CC)c1OCC[N+](CC)(CC)CC`, the Potency was 0.118 µM (active).

For the compound `CS(=O)(=O)CCNCc1ccc(-c2ccc3ncnc(Nc4ccc(OCc5cccc(F)c5)c(Cl)c4)c3c2)o1`, the Potency was 16.6 µM (active).

Consider `CN1C(C(=O)Nc2ccccn2)=C(O)c2ccccc2S1(=O)=O`, for which the “viability (% of DMSO)” value is 108%.

In the case of `CCN1CCCC1CNC(=O)c1cc(S(=O)(=O)CC)c(N)cc1OC` (stereo unspecified), the “viability (% of DMSO)” value is 97.5%.

For `CN1CCN(CCCN2c3ccccc3Sc3ccc(Cl)cc32)CC1`, the “viability (% of DMSO)” value is 92.4%.

(Values after PubChem BioAssay (NCATS).)
